Compounds with a hit are over-represented: about 2.3% of the library has one in this group of screens.
PLC-beta3 inh = PLC-beta3 (human) inhibition, primary screen; Q01970; Purified PLC-beta3, fluorogenic substrate, fluorescence; inhibition, % at 12.2 µM; 370,000 compounds, 0.18% hits; AID 720704; in the data active = inhibition above about 11%;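 note: 0% = median of compound wells on plate and 100% = full blocker control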
MBD2 inh = inhibitors of human MBD2 binding to methylated oligonucleotide. Q9UBB5. TR-FRET. inhibition, % at 4.4 µM. 370,000 compounds, 0.31% hits. AID 686964; in the data active = inhibition above about 13%
UHRF1 binding = human UHRF1 methylated DNA binding inhibitors; Q96T88; UHRF1 binding to methylated oligo, TR-FRET; inhibition, % at 4.4 µM; 370,000 compounds, 0.75% hits; in the data active = inhibition above about 21%;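 note: UHRF1 SRA domain binding a hemimethylated CpG hairpin DNA probe; 0% = median of test compound wells and 100% = reference inhibitor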
Target sequence (Q96T88 whole entry, looked up, the tested form may be a part): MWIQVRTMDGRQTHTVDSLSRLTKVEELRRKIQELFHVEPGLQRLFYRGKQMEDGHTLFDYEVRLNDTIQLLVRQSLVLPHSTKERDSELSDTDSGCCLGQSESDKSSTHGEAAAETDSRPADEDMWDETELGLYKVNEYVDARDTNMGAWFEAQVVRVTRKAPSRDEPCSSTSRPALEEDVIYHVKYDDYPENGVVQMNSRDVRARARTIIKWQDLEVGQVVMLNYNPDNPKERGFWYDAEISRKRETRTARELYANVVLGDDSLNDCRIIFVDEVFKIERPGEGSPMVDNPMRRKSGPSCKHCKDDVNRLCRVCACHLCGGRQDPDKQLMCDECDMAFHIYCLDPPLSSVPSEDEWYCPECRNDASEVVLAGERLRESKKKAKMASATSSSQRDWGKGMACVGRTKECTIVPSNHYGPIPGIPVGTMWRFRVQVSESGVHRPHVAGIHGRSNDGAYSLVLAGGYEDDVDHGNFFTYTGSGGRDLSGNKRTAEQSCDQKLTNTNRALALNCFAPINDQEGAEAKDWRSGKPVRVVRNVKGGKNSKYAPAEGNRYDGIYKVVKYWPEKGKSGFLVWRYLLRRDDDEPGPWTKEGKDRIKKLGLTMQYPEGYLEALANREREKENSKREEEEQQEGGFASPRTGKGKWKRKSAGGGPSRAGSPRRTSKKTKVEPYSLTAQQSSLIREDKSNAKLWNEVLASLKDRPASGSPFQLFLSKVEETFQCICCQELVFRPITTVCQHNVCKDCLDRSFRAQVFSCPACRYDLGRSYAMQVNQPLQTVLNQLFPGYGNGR
PLC-gamma1 inh = inhibitors of human phospholipase C gamma1; P19174; purified PLC-gamma1, fluorogenic substrate, fluorescence; inhibition, % at 12.2 µM; 370,000 compounds, 0.84% hits; AID 720700; in the data active = inhibition above about 9.5%
LEDGF integ inh = blocks HIV-1 LEDGF/p75-dependent DNA integration; TR-FRET IN-LEDGF/p75 DNA integration, Eu/Cy5; AID 743269; 370,000 compounds, 0.64% hits; inhibition, % at 3.7 µM;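 active = inhibition above the screen-wide mean plus 3 SD, cut at about 13% in these data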;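 note: signal is the Cy5 over europium emission ratio at 671 and 618 nm; 0% = plate median of compound wells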
IN multimer up = activates HIV-1 integrase multimerization in LEDGF counter-screen; shares compounds with LEDGF integ inh; TR-FRET HIV-1 integrase multimerization, biochemical; activation, % at 7.7 µM; 2,000 compounds, 17% hits; in the data active = activation above about 8.9%
TR-FRET interf = TR-FRET optical interference, LEDGF/p75 integration counter-screen; 2,000 tested, under 10 active; shares compounds with LEDGF integ inh; AID 1053135; TR-FRET optical interference counterscreen, HIV-1 IN multimerization; inhibition, % at 7.7 µM;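 active = inhibition above the mean over all tested compounds plus 3 SD, which no compound reached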;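 note: 0% = integrase with antibodies and DMSO and 100% = antibodies without integrase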
LEDGF integ conf = LEDGF/p75-dependent HIV-1 integration inhibition, confirmation | shares compounds with LEDGF integ inh | TR-FRET LEDGF/p75-dependent HIV-1 integration, biochemical | inhibition, % at 3.7 µM | 2,000 compounds, 36% hits | AID 1053136; in the data active = inhibition above about 14%
* marks the source's active call; other numbers are inactive results; x = no result given.

SMILES	PLC-beta3 inh	MBD2 inh	UHRF1 binding	PLC-gamma1 inh	LEDGF integ inh	IN multimer up	TR-FRET interf	LEDGF integ conf
Cc1ccc(CN2CCN(C(=O)CCN3C(=O)c4ccccc4C3=O)CC2)cc1	0	4	3	-2	79*	-1	3	2
CCCCc1c(-c2ccccc2OC)ncn1CCc1cccc(OC)c1	1	-3	3	-2	8	x	x	x
COC1=CC(=O)c2c(ccc3ncnc(N)c23)C1=O	-4	-6	6	13*	53*	7	-26	73*
COCCN(CCOC)Cc1c(O)ccc2c1O/C(=C\c1ccc(C)o1)C2=O	-46	-1	14	-25	40*	13*	-45	14*
O=C(NC(Cc1ccccc1)C(=O)O)/C(=C\c1ccco1)NC(=O)c1ccc(Br)cc1 (centres undefined)	-56	1	7	-26	22*	0	-2	-2
CCC(C(=O)OCC(=O)Nc1cccc(C(C)=O)c1)c1ccccc1 (centres undefined)	-4	4	1	-3	-3	x	x	x
COC(=O)C[C@H]1CC[C@@H]2[C@@H](COc3ccc(NS(=O)(=O)c4ccccc4Cl)cc3C(=O)N2C)O1	-3	2	-1	-1	0	x	x	x
Cc1ccc(C(=O)CSc2ncn[nH]2)cc1	4	-1	-1	3	5	x	x	x
COC(=O)c1ccc(OC(=O)/C=C/c2ccco2)cc1	-8	0	3	-1	2	x	x	x
CC1(C)CC(=O)C(C=Nc2ccc(N)cc2)=C(O)C1	-11	-10	8	-1	36*	5	-18	-3
N#C/C(=C/c1cccn1-c1cccc(C(=O)O)c1)c1ccc(Cl)cc1	-3	-2	3	-2	0	x	x	x
COc1cc(/C=N/Nc2ccccc2)ccc1O	-15	-7	-3	-6	-3	x	x	x
O=C(Cn1cncn1)NCc1ccc(Cl)cc1	1	0	-3	1	19*	0	-1	-1
O=C(Nc1nnc(-c2cccnc2)s1)c1cnc2ccccc2c1	-40	0	0	-32	0	x	x	x
CCN(CC)C(=O)c1[nH]cnc1C(=O)N[C@@H](C)c1ccccc1	8	-1	2	8	-3	x	x	x
CCOC(=O)C1(C)C=C(Nc2ccc(OC)cc2)C(=O)N1c1ccc(OC)cc1 (centres undefined)	-1	-6	-4	-1	5	x	x	x
COc1ccc(C(C(=O)NC2CCCCC2)N(C(=O)c2sc(C)nc2C)c2ccccc2)cc1 (centres undefined)	1	1	-5	1	-2	x	x	x
COc1ccc2nc(N3C(=O)C(O)=C(C(=O)c4ccco4)C3c3ccc(C)o3)sc2c1 (centres undefined)	-66	-3	0	-52	14*	2	-12	9
O=C(C1CCC1)N1CCc2cc(S(=O)(=O)N3CCCC3)ccc21	0	-1	0	1	0	x	x	x
CCC(C)(C)NC(=O)C(c1cccc(OC)c1OC)N(C(=O)CCC(=O)Nc1cc(C)on1)C(C)C (centres undefined)	-2	-5	0	0	16*	-1	3	-14
COc1ccc(-n2c(Cn3c(=O)sc4ccccc43)nnc2SCC(=O)N2CCCC2)cc1	4	2	-3	1	32*	0	2	-1
O=C(Nc1ccc(Cl)c(Cl)c1)C1CCN(c2nnc(-n3cccc3)s2)CC1	-5	-3	-3	1	-1	x	x	x
CCCCCCCCNS(=O)(=O)CCNCCc1ccccc1	0	2	1	-3	-1	x	x	x
CCOC(=O)c1c(C)nc(C)c(C(=O)OCC)c1-c1ccc(OC)cc1	-1	-7	-1	3	-1	x	x	x
COc1cc(NCCCC(C)N)c2ncccc2c1 (centres undefined)	-30	-16	-4	-15	30*	5	-19	63*
SMILES	PLC-beta3 inh	MBD2 inh	UHRF1 binding	PLC-gamma1 inh	LEDGF integ inh	IN multimer up	TR-FRET interf	LEDGF integ conf
O=S(=O)(Nc1cc(Sc2cccc3cccnc23)c(O)c2ccccc12)c1ccccc1	-113	-24	-31	-103	17*	0	-1	-11
COc1ccc(S[C@]2(C(=O)N3CCN(C(C)=O)CC3)CC(=O)N(C(=O)c3ccccc3)[C@@H]2c2ccc(OC)cc2)cc1	1	1	0	-1	-2	x	x	x
COC(=O)c1cc(NC(=O)CC2SCCNC2=O)cc(C(=O)OC)c1 (centres undefined)	2	-4	-1	2	0	x	x	x
O=C(NCC(c1cccs1)N1CCOCC1)c1ccccc1NS(=O)(=O)c1ccc(Cl)c([N+](=O)[O-])c1 (centres undefined)	5	-6	-1	2	35*	0	-1	-1
CC1(C(=O)NS(=O)(=O)c2cccc(F)c2)CCN1C(=O)CCc1ccc(Cl)cc1Cl (centres undefined)	-5	-7	0	-3	-4	x	x	x
Cc1nn(C(C)C(=O)O)c(C)c1[N+](=O)[O-] (centres undefined)	4	0	6	1	0	x	x	x
O=C(Nc1ccc(C(=O)O)cc1)/C(=C\c1ccco1)NC(=O)c1ccc(Br)cc1	-81	5	10	-55	14*	0	2	2
CC(C)c1c(C(=O)N/N=C/c2cccc(OCc3ccc(F)cc3)c2)nnn1-c1nonc1N	-4	-5	-1	4	-2	x	x	x
COc1ccc(OC)c(/C=N/Nc2nncn2/N=C/c2cc(OC)ccc2OC)c1	-128	3	4	-106	39*	1	-4	2
CC(Sc1nnc(CN2CCCC2)n1Cc1ccccc1)C(=O)Nc1ccc(F)c(F)c1F (centres undefined)	-6	2	-1	4	-2	x	x	x
O=C(Nc1nccs1)Oc1ccccc1	3	3	1	-3	16*	1	-4	-10
O=C(NCCc1ccccc1)OCc1cn(Cc2cccc(C(F)(F)F)c2)nn1	0	0	3	-2	3	x	x	x
C/C(=C\C(=O)c1cccnc1)Nc1ccc(O)cc1	-35	-5	-1	-26	17*	2	-8	-2
O=C(CCN1C(=O)/C(=C/c2ccco2)SC1=S)Nc1ccc(C(=O)O)c(O)c1	-17	21*	62*	29*	54*	12*	-59	40*
COc1ccc(C(=O)N2CCC(C(=O)c3ccc(F)cc3)CC2)cc1	3	3	1	-1	80*	0	1	-4
Cc1ccc(/C=C2/CNC/C(=C/c3ccc(C)cc3)C2=O)cc1	-8	3	2	-4	92*	3	-11	7

Assay outcomes deposited in PubChem by The Scripps Research Institute Molecular Screening Center.
